Results from the supplement of paper PMC3334620.
Over roughly 33,000 sequences, “E-score (-0.5 to 0.5)” has its median near -0.054; the highest 2% begin near 0.39. This excerpt belongs to a sample that is enriched for the highest values.

Each sequence was assayed against Ylr278c (UniProt Q05854) (assay: PBM E-score (8-mer binding enrichment) (E-score (-0.5 to 0.5)); higher = stronger / more preferred TF binding). Conditions: protein concentration: 200 nM; construct: GST-DNA-binding domain.
UniProt Q05854, sequence (Q05854 whole entry, the tested form may be a part): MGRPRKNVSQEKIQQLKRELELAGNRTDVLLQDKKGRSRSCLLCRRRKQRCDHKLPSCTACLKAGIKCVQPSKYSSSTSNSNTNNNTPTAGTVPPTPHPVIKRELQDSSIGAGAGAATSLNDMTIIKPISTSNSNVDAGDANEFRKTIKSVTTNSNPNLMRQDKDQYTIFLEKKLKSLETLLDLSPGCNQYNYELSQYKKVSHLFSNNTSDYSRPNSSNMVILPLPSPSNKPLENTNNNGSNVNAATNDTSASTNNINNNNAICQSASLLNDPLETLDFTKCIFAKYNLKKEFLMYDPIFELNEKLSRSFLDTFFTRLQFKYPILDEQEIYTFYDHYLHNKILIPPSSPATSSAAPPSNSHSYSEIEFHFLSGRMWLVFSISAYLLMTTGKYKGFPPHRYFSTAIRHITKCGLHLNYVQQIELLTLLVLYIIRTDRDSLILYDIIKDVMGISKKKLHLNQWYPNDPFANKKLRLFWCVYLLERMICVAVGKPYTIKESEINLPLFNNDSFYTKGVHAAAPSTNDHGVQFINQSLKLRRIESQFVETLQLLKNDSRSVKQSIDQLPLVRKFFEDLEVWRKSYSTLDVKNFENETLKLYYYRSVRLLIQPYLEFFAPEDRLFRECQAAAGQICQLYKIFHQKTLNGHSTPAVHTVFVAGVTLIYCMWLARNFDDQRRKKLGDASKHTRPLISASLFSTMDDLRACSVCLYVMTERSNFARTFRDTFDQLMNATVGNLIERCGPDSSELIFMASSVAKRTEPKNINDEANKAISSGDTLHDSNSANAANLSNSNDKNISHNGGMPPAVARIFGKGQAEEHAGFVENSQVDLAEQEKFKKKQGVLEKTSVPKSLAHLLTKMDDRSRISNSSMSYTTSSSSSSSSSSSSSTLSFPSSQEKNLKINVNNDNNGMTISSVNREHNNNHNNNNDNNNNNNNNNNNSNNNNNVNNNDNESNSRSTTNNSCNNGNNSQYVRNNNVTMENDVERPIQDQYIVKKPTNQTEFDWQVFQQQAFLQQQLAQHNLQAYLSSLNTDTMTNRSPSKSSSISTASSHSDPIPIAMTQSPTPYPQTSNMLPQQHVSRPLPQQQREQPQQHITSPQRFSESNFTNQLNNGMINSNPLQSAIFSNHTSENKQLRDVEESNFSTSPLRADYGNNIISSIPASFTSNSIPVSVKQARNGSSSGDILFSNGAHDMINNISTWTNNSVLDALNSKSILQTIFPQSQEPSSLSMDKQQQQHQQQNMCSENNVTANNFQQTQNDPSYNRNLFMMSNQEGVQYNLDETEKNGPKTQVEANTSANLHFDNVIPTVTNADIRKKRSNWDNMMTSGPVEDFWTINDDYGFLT
How it was run: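 PURExpress in vitro transcription/translation supplied GST-tagged yeast transcription factors, either full-length or DNA-binding domain. Applied at about 100-200 nM to universal all-10-mer Agilent arrays double-stranded by primer extension, the bound protein was detected with fluorescent anti-GST. E-scores, modified Wilcoxon-Mann-Whitney statistics, were given by the Universal PBM Analysis Suite to ungapped eight-base words pooled with their reverse complements after masliner normalisation.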
In the case of AACAGTTC, the “PBM E-score” value is reported as -0.0219.
For CTCCCCGA, the “PBM E-score” value was 0.268.
ATCGGAAG was tested, and the “PBM E-score” value was 0.332.
TCACCGGA was tested, and the “PBM E-score” value was 0.394.
In the case of ACTCTGGA, the “PBM E-score” value is reported as -0.117.
For GCGTATAC, the “PBM E-score” value was -0.00732.
With CGGAGCAC the “PBM E-score” value was 0.391.
With AAGCCCAG the “PBM E-score” value was -0.143.
ATAGTGTA was tested, and the “PBM E-score” value was -0.188.
In the case of AATTTTCC, the “PBM E-score” value is reported as 0.358.
With GAGCCTCA the “PBM E-score” value was -0.171.
ACATCGGA was tested, and the “PBM E-score” value was 0.377.
In the case of CCGGATAA, the “PBM E-score” value is reported as 0.417.
CCGATCGG was tested, and the “PBM E-score” value was 0.43.
CCCGACAA was tested, and the “PBM E-score” value was 0.281.
CACCGTGC was tested, and the “PBM E-score” value was -0.0579.
With CCCTCCGC the “PBM E-score” value was 0.259.
In the case of AGCAGACG, the “PBM E-score” value is reported as -0.00216.
ATCCCTAA was tested, and the “PBM E-score” value was -0.254.
For CAACCCCC, the “PBM E-score” value was -0.0384.
GCGGACTA was tested, and the “PBM E-score” value was 0.384.
In the case of ACTCCTAT, the “PBM E-score” value is reported as -0.0311.
For CTACGGAA, the “PBM E-score” value was 0.197.
TACTGCTA was tested, and the “PBM E-score” value was -0.151.
In the case of GTCAACTA, the “PBM E-score” value is reported as -0.084.
GACCGGCA was tested, and the “PBM E-score” value was 0.258.
For ATACGCTC, the “PBM E-score” value was 0.00427.
In the case of CTACCGGA, the “PBM E-score” value is reported as 0.348.
In the case of AACTCCGG, the “PBM E-score” value is reported as 0.497.
In the case of AGCCGGTA, the “PBM E-score” value is reported as 0.352.
For ACATTCAA, the “PBM E-score” value was 0.0683.
ACAGGGCC was tested, and the “PBM E-score” value was 0.0175.
In the case of GTCCGCAA, the “PBM E-score” value is reported as 0.334.
In the case of ATTGAACG, the “PBM E-score” value is reported as -0.114.
GCTCCATA was tested, and the “PBM E-score” value was -0.175.
ACGCAGGA was tested, and the “PBM E-score” value was -0.166.
With ACCCTTAT the “PBM E-score” value was -0.098.
In the case of CGGTCCGC, the “PBM E-score” value is reported as 0.38.
With CCGGTTGA the “PBM E-score” value was 0.303.
ATGTTAGC was tested, and the “PBM E-score” value was -0.0158.
In the case of GACCTCAA, the “PBM E-score” value is reported as -0.226.
CGCCGCCC was tested, and the “PBM E-score” value was 0.284.
For CGACTCCC, the “PBM E-score” value was 0.0244.
In the case of CTCACGGA, the “PBM E-score” value is reported as 0.264.
In the case of ATCTGAAA, the “PBM E-score” value is reported as -0.039.
In the case of ATCGGAGA, the “PBM E-score” value is reported as 0.455.
With CCCCGCAG the “PBM E-score” value was 0.302.
For GCCGACGA, the “PBM E-score” value was 0.248.
In the case of AGCGTCTG, the “PBM E-score” value is reported as -0.136.
AGATCGGA was tested, and the “PBM E-score” value was 0.43.
With ATCCCGTC the “PBM E-score” value was 0.231.
In the case of TGTGTCAA, the “PBM E-score” value is reported as -0.227.
With ACGGAACC the “PBM E-score” value was 0.213.
CATCCGGA was tested, and the “PBM E-score” value was 0.436.
For CTGAGTTA, the “PBM E-score” value was -0.248.
AACCGATA was tested, and the “PBM E-score” value was 0.0662.
For ACGACAGA, the “PBM E-score” value was -0.232.
For ATGTTCTG, the “PBM E-score” value was -0.11.
With GCAACCAC the “PBM E-score” value was 0.00041.
With CTGAGAAG the “PBM E-score” value was -0.149.
CTGCCGGA was tested, and the “PBM E-score” value was 0.355.
With TCCGAAAA the “PBM E-score” value was 0.431.
For ACGTCTTA, the “PBM E-score” value was -0.241.
In the case of CCCCAGAA, the “PBM E-score” value is reported as 0.00338.
In the case of ATCCGAGG, the “PBM E-score” value is reported as 0.274.
With GACGGACA the “PBM E-score” value was 0.328.
For CGTCCGCA, the “PBM E-score” value was 0.246.
In the case of AGAAAGAT, the “PBM E-score” value is reported as -0.103.
With GGATCGCA the “PBM E-score” value was -0.0558.
For AATCCGGT, the “PBM E-score” value was 0.442.
For CGGGATTC, the “PBM E-score” value was 0.392.
With CTGGGCAC the “PBM E-score” value was -0.183.
With CTGGAAAA the “PBM E-score” value was -0.00229.
CAACTCGC was tested, and the “PBM E-score” value was -0.0405.
For TATCCACA, the “PBM E-score” value was -0.144.
In the case of AGGTAGCA, the “PBM E-score” value is reported as -0.197.
For CCAGGTCA, the “PBM E-score” value was -0.253.
For AACAACAC, the “PBM E-score” value was -0.0906.
ATGCCGCC was tested, and the “PBM E-score” value was 0.325.
With AATATGAA the “PBM E-score” value was 0.0372.
With ATACCTTG the “PBM E-score” value was -0.236.
For CAAGCAGG, the “PBM E-score” value was 0.00606.
For CTCCTTTA, the “PBM E-score” value was -0.132.
For CATCGGAA, the “PBM E-score” value was 0.396.
ATGGCCAT was tested, and the “PBM E-score” value was 0.0373.
In the case of CTCCGGGA, the “PBM E-score” value is reported as 0.468.
For AGGGGTGC, the “PBM E-score” value was -0.114.
CTCGGTGC was tested, and the “PBM E-score” value was 0.0178.
In the case of CGGAATTA, the “PBM E-score” value is reported as 0.466.
CCGCGGAG was tested, and the “PBM E-score” value was 0.449.
With TCATCGGA the “PBM E-score” value was 0.408.
In the case of CTCCGGCC, the “PBM E-score” value is reported as 0.455.
CTAGATAG was tested, and the “PBM E-score” value was -0.28.
In the case of CTATAGAC, the “PBM E-score” value is reported as -0.167.
CGACACTA was tested, and the “PBM E-score” value was 0.102.
ATTGCTCC was tested, and the “PBM E-score” value was 0.256.
With AATCCCCG the “PBM E-score” value was 0.398.
With CACACCCA the “PBM E-score” value was -0.107.
For GCCGATGA, the “PBM E-score” value was 0.298.
For ACGAGTCG, the “PBM E-score” value was -0.159.
In the case of CCTCCGTC, the “PBM E-score” value is reported as 0.351.
In the case of AAGTTCAT, the “PBM E-score” value is reported as 0.154.
With CAGTTCCG the “PBM E-score” value was 0.348.
In the case of GCGTCTTA, the “PBM E-score” value is reported as -0.209.
In the case of TAGGGACA, the “PBM E-score” value is reported as -0.0143.
For GACAATGC, the “PBM E-score” value was 0.0317.
With AACCTCCC the “PBM E-score” value was 0.0351.
In the case of AAATATCT, the “PBM E-score” value is reported as 0.00279.
CTCCGCAC was tested, and the “PBM E-score” value was 0.41.
In the case of TCGGACAA, the “PBM E-score” value is reported as 0.434.
For CCTCCAAA, the “PBM E-score” value was -0.14.
For ACCGGCCG, the “PBM E-score” value was 0.392.
For ATACCGGG, the “PBM E-score” value was 0.334.
In the case of ATGTCCGG, the “PBM E-score” value is reported as 0.468.
GACAGTCC was tested, and the “PBM E-score” value was 0.0326.
For ACCCCGAG, the “PBM E-score” value was 0.319.
ATACGGAA was tested, and the “PBM E-score” value was 0.345.
CGGGAGCC was tested, and the “PBM E-score” value was 0.0673.
ATGTCCGA was tested, and the “PBM E-score” value was 0.455.
GATGGCCA was tested, and the “PBM E-score” value was -0.102.
With ACCGGCGC the “PBM E-score” value was 0.351.
For AGAGTTGG, the “PBM E-score” value was -0.115.
In the case of AGTCCGTA, the “PBM E-score” value is reported as 0.328.
CACAAAGA was tested, and the “PBM E-score” value was -0.197.
With AAGGCCGA the “PBM E-score” value was 0.4.
In the case of CACCCCGA, the “PBM E-score” value is reported as 0.29.
In the case of TCAAAGCA, the “PBM E-score” value is reported as -0.174.
For AGGACGTC, the “PBM E-score” value was 0.0253.
In the case of CGAGCAAC, the “PBM E-score” value is reported as -0.00501.
For CCAGTCCC, the “PBM E-score” value was -0.0319.
In the case of TGGAACAA, the “PBM E-score” value is reported as -0.206.
CAGCTTCC was tested, and the “PBM E-score” value was -0.0366.
In the case of AATCTCCT, the “PBM E-score” value is reported as 0.0721.
In the case of AAATGCCG, the “PBM E-score” value is reported as 0.423.
GCACTAGA was tested, and the “PBM E-score” value was -0.16.
GCCCGGTA was tested, and the “PBM E-score” value was 0.26.
For ACACCCCG, the “PBM E-score” value was 0.241.
In the case of AACTCCGC, the “PBM E-score” value is reported as 0.49.
For GACCTCCA, the “PBM E-score” value was 0.0669.
In the case of AACTTCCT, the “PBM E-score” value is reported as 0.00298.
With AACTTGTC the “PBM E-score” value was 0.0361.
In the case of TCACCGAA, the “PBM E-score” value is reported as 0.178.
For CATGCTAG, the “PBM E-score” value was -0.256.
With AGGAGGCC the “PBM E-score” value was -0.164.
In the case of AATGCTGC, the “PBM E-score” value is reported as -0.0877.
For ATGACGAG, the “PBM E-score” value was -0.153.
For CCGACGGA, the “PBM E-score” value was 0.425.
In the case of GCCGGAGC, the “PBM E-score” value is reported as 0.452.
With CCACGGAA the “PBM E-score” value was 0.34.
With AATTCTCC the “PBM E-score” value was 0.407.
In the case of AGTCCTAT, the “PBM E-score” value is reported as -0.0902.
AAGGGCTG was tested, and the “PBM E-score” value was -0.213.
In the case of GATCCGGC, the “PBM E-score” value is reported as 0.407.
For GAACCGGC, the “PBM E-score” value was 0.283.
TACGGAGA was tested, and the “PBM E-score” value was 0.386.
AAACTGCC was tested, and the “PBM E-score” value was -0.0969.
For ATCAGAGA, the “PBM E-score” value was -0.213.
CCGGGGCG was tested, and the “PBM E-score” value was 0.42.
For TACGGTCA, the “PBM E-score” value was 0.0722.
For GTTTCTGA, the “PBM E-score” value was 0.0572.
With CTCCAGCA the “PBM E-score” value was -0.256.
For CAACTGGG, the “PBM E-score” value was -0.0669.
GCTGGAGA was tested, and the “PBM E-score” value was -0.271.
For CAGAATGG, the “PBM E-score” value was -0.0518.
With GTACTAGA the “PBM E-score” value was -0.178.
In the case of CTGAGTGC, the “PBM E-score” value is reported as -0.133.
With CAACACCG the “PBM E-score” value was 0.212.
In the case of AAGTTCCG, the “PBM E-score” value is reported as 0.42.
ACACCTAG was tested, and the “PBM E-score” value was -0.13.
For AACTCCGA, the “PBM E-score” value was 0.496.
For CGTGCATC, the “PBM E-score” value was -0.152.
With AGGAGTGA the “PBM E-score” value was -0.0619.
